# The list is not random: actives were taken first. Their share in the collection is about 0.45%.
# NCOA2 inhibitor – inhibits human steroid receptor coactivator 2 | HEK293 GAL4-SRC2 luciferase reporter, luminescence | inhibition, % at 9 µM | actives 0.17% (n = 370,000) | AID 651957;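 active = inhibition above the mean inhibition of all tested compounds plus 3 SD, set per campaign, cut at about 52% in these data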;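 also: 0% = DMSO treated cells and 100% = cells given Gossypol at 36 µM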
# NCOA3 inh – human NCOA3 inhibition; actives 0.17% (n = 360,000); inhibition, % at 3.6 µM; AID 588352; HEK293 GAL4-SRC3 luciferase reporter, luminescence;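 active = inhibition above a per-campaign cutoff, the mean of all compounds plus 3 SD, cut at about 60% in these data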;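 also: 0% = DMSO-treated cells and 100% = gossypol-treated cells at 36 µM; higher means less SRC3-driven luciferase light from the GAL4 reporter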
# LGR2 antag – blocks bursicon-induced cAMP signaling via Drosophila LGR2 | HEK293 LGR2, CRE-luciferase, bursicon-stimulated, 4 h | actives 0.35% (n = 380,000) | AID 720647 | inhibition, % at 9.99 µM;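 active = drop in luminescence signal, shown as inhibition above about 50% in the replicate tests, limit read from the data, passing the limit was not always enough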;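 also: agonist challenge used bursicon conditioned medium at about half maximal strength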
# NCOA1 inh – inhibitors of human steroid receptor coactivator 1 (SRC1); Q15788; HEK293 GAL4-SRC1 luciferase reporter, luminescence; inhibition, % at 3.6 µM; actives 0.12% (n = 360,000); AID 588354;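 active = inhibition above the campaign mean plus 3 SD, with each screening campaign given its own cutoff, cut at about 60% in these data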;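 also: 0% = DMSO treated cells and 100% = gossypol at 36 µM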
# NR5A2 inv ag – NR5A2 inverse agonism in reporter assay | AID 602396 | actives 0.13% (n = 360,000) | inhibition, % at 3.6 µM | HEK293T StAR-luciferase reporter, LRH-1 transfected, 24 h | O00482;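 active = inhibition above the mean inhibition of all tested compounds plus 3 SD, cut at about 73% in these data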;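 also: 0% = DMSO wells and 100% = reporter-only cells lacking LRH-1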
# Target sequence (O00482 whole entry, looked up): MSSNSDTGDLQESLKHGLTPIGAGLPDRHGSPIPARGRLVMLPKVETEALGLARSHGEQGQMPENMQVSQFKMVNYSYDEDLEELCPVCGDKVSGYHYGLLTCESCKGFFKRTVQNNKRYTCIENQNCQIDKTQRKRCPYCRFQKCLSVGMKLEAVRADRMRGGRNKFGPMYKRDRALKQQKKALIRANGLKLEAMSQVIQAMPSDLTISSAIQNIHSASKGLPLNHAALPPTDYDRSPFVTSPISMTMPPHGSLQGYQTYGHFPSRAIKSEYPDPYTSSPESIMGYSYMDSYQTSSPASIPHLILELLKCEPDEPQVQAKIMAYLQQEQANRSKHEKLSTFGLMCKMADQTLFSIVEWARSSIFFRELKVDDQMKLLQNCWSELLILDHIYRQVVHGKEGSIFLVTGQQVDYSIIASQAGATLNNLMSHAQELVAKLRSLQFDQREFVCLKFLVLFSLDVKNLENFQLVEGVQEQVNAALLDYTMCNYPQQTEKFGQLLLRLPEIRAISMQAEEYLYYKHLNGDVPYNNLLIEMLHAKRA
# The depositor's hits bear a star; . = no result shown; ! = not confirmed by another sample.
SMILES,NCOA2 inhibitor,NCOA3 inh,LGR2 antag,NCOA1 inh,NR5A2 inv ag
CCCN1[C@@H]2Cn3c(ccc(-c4cccc(C(=O)N(C)C)c4)c3=O)[C@H]1[C@@H](C(=O)OC)[C@@H]2CO,.,.,5,.,.
CCC(C)C1NC(=O)C(NC(=O)C(CC(C)C)N(C)C(=O)C2CCCN2C(=O)C(C)O)C(C)OC(=O)C(Cc2ccc(OC)cc2)N(C)C(=O)C2CCCN2C(=O)C(CC(C)C)NC(=O)[C@H](C)C(=O)[C@H](C(C)C)OC(=O)CC1O (some centres not stated),78*,94*,101*,95*,97*
O=c1c2ccccc2nc(-c2cccs2)n1-c1ccccc1,4,2,.,0,25
C#CCCC[C@@H]1OC(=O)CNC(=O)C([C@@H](C)CC)NC(=O)[C@@H]2CCCN2C(=O)C([C@@H](C)CC)OC(=O)[C@H](Cc2ccccc2)N(C)C(=O)[C@H](C(C)C)NC(=O)C1(C)C (some centres not stated),3,-45,10,8,0
NC(N)=N/N=C/c1cn(-c2ccccc2)nc1-c1cccs1,-14,10,106*,-10,-7
CN(C)c1ccc(/C=C/c2cc[n+](C)c3ccccc23)cc1,-80,67*!,33,68*!,86*

# Screening data from PubChem BioAssay.
